Bioassay records: PubChem, National Center for Advancing Translational Sciences (NCATS)
HCV inhibitor: inhibitors of hepatitis C virus infection. Huh7.5.1 HCVcc-Cre infection, luciferase reporter, 44 h. Potency, µM (top dose mostly 41.8 µM), hits mostly inhibitors. hit rate 3.4% among 340,000
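Seed cells (1,000/well) for 4 h; treat with compound and infect with HCVcc-Cre, moi about 0.5. Incubate 44 h, then detect luciferase activity.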
FMDV inh: antivirals against foot and mouth disease virus. FMDV antiviral cell-based qHTS. AID 1159524. Potency, µM (top dose mostly 57.9 µM), actives largely listed as inhibitors. hit rate 1.2% among 410,000; calls by dose curve; tested in HEK293T cells; also: read-out not given here; nearly all actives have a fitted effect of over 45% in size
MARV entry inh: Marburg virus entry inhibition; Potency, µM (highest dose often 37.8 µM), most hits filed as inhibitors; Marburg virus pseudotyped entry inhibition, cell reporter; hit rate 1.8% among 300,000; AID 540276; calls by dose curve; tested in HEK293 cells
Sm TGR block: blocks Schistosoma mansoni thioredoxin glutathione reductase; Q962Y6; purified TGR, DTNB reduction, TNB absorbance 405 nm; Potency, µM (highest dose often 114 µM), actives largely listed as inhibitors; hit rate 3% among 360,000; AID 485364; also: nearly all actives have a fitted effect of over 60% in size
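First, TGR (20 nM dispensed) and NADPH were mixed with compound. Second, a 15 min room-temperature incubation followed. Third, further NADPH and then DTNB were added to start the reaction. Finally, TNB absorbance was monitored kinetically.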
LASV entry inh: Lassa virus entry inhibition; hit rate 1.2% among 300,000; Lassa virus pseudotype entry inhibition, cell reporter; Potency, µM (highest dose often 37.9 µM), usual class: inhibitors; AID 540256; calls by dose curve; tested in HEK293 cells; also: nearly all actives have a fitted effect of over 50% in size
RE007 growth inh: less growth of the S. pombe RE007 Vpr strain. hit rate 0.21% among 360,000. S. pombe RE007 Vpr strain, BacTiter-Glo ATP luminescence, 24 h. AID 651644. Potency, µM (series often up to 92.2 µM), actives largely listed as inhibitors; active = well fitted falling curve with a large enough effect; inconclusive = small, poorly fitted or top-dose-only effect; inactive = no such curve, though single readings can be large or run the other way; also: nearly all actives have a fitted effect of over 50% in size
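Fission yeast strain RE007, carrying one chromosomally integrated HIV-1 vpr copy, was seeded at OD 0.01 in PMG+AL medium with 23 nL pinned compound. After 24 h at 30 °C and 99% humidity, viability was read by BacTiter-Glo luminescence.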
Each line names hits and unclear results; the compound was inactive in the other large screens. An excerpt weighted towards active compounds, which were near 7.2% of everything screened. Unless noted, calls follow the shape of the dose curve; as a rule, active = well fitted curve in the direction sought with a large enough effect; inconclusive = small, poorly fitted or top-dose-only effect, or another doubt; inactive = no such curve, though single readings can be large; an effect the other way counts as inactive or inconclusive.

CCc1ccc2nc(N(Cc3cccnc3)C(=O)c3cccs3)sc2c1	none (no result: HCV inhibitor, MARV entry inh, RE007 growth inh)
N/C(=N\OC(=O)C1CCCCC1)c1ccc(Cl)cc1	Sm TGR block inconclusive (no result: MARV entry inh, LASV entry inh)
O=c1cc(O)n(-c2ccccc2)c(=S)[nH]1	Sm TGR block 2µM
CCCNc1ncnc2c1c(-c1ccccc1)cn2-c1ccccc1	none (no result: HCV inhibitor, MARV entry inh, RE007 growth inh)
COc1ccc(/C=C/C(=O)O)cc1S(=O)(=O)NCc1ccco1	Sm TGR block inconclusive
Cc1ccc(CN2C(=O)C(O)(c3c[nH]c4ccccc34)c3cc(Cl)ccc32)cc1 (configuration not stated)	MARV entry inh inconclusive, LASV entry inh inconclusive (no result: HCV inhibitor, RE007 growth inh)
c1ccc(-c2csc3ncnc(NCc4ccccn4)c23)cc1	HCV inhibitor 10µM, FMDV inh 16µM (no result: MARV entry inh, LASV entry inh)
COc1ccc(Cl)cc1N(C)C(=O)C(=O)Nc1ccc2nc3n(c(=O)c2c1)CCCCC3	MARV entry inh inconclusive (no result: HCV inhibitor, RE007 growth inh)
O=C(OCc1cccc(C(F)(F)F)c1)c1cc([N+](=O)[O-])ccc1N1CCOCC1	HCV inhibitor inconclusive
CC(CNC(=O)c1ccc(Cn2c(=O)c3cccn3c3cccnc32)cc1)c1ccccc1 (configuration not stated)	none (no result: HCV inhibitor, MARV entry inh, RE007 growth inh)
Cn1c(=O)c2c(nc(NCC3CCCC(CN)C3)n2Cc2ccc(Cl)cc2Cl)n(C)c1=O (configuration not stated)	HCV inhibitor 11µM (no result: MARV entry inh, LASV entry inh)
COc1cccc(-c2nc(-c3ccc4c(c3)-c3ccccc3S4(=O)=O)c(-c3ccccc3)[nH]2)c1OC	HCV inhibitor inconclusive, MARV entry inh inconclusive, Sm TGR block inconclusive
COc1ccc(C2CC(c3c(O)n(C4CCCCC4)c(=O)[nH]c3=O)=Nc3ccccc3S2)cc1 (configuration not stated)	none (no result: HCV inhibitor, RE007 growth inh)
COC1=C(Br)C(=O)c2ncccc2C1=O	HCV inhibitor inconclusive, FMDV inh 35µM, MARV entry inh inconclusive, LASV entry inh inconclusive, RE007 growth inh inconclusive (no result: Sm TGR block)
COc1cc(CNc2cccc3[nH]c(C(F)(F)F)nc23)cc(OC)c1	HCV inhibitor 11.2µM, FMDV inh inconclusive, Sm TGR block 22.4µM (no result: MARV entry inh, LASV entry inh)
CCCOc1ccc(/C=C/c2[nH]c(=O)[nH]c(=O)c2[N+](=O)[O-])cc1OCC	FMDV inh inconclusive
CCCN(N=Nc1cccc([N+](=O)[O-])c1)c1cccc([N+](=O)[O-])c1	HCV inhibitor 1.1µM, MARV entry inh inconclusive, Sm TGR block 50µM (no result: FMDV inh)
COc1ccc(-c2nc(CSCC(=O)N3CCC(C(N)=O)CC3)c(C)o2)cc1OC	none
COc1ccc(OC)c(-c2csc(NC(=O)Cc3ccc(OC)c(OC)c3)n2)c1	HCV inhibitor inconclusive, LASV entry inh inconclusive
CCCOc1cccc(C(=O)N2CCCCC2CCN2CCCCC2)c1 (configuration not stated)	MARV entry inh inconclusive (no result: HCV inhibitor, RE007 growth inh)
COc1ccccc1Oc1ccc(NC(=O)c2ccc(Cl)cc2)cc1	HCV inhibitor 2.8µM, FMDV inh inconclusive
CCCCn1c(CN(C)Cc2ccccc2)nc2c1c(=O)n(C)c(=O)n2C	HCV inhibitor 11µM, FMDV inh inconclusive, MARV entry inh inconclusive
CN(Cc1cnccn1)C(=O)CC1C(=O)NCCN1Cc1c(F)cccc1Cl (configuration not stated)	Sm TGR block 32µM (no result: MARV entry inh, LASV entry inh)
COc1cc(C(=O)NC(=S)NCc2ccncc2)cc(OC)c1OC	FMDV inh inconclusive (no result: HCV inhibitor, MARV entry inh, Sm TGR block, LASV entry inh)
CC(C)C[C@H]1CNC(=O)C(=O)N1C[C@@H]1CCCN1C[C@H](Cc1ccccc1)N1C[C@H](Cc2ccccc2)N(CC2CCCCC2)C(=O)C1=O	none (no result: HCV inhibitor, MARV entry inh, Sm TGR block, LASV entry inh)
Oc1ccc(Nc2nc(N3CCCC3)c3ccccc3n2)cc1	HCV inhibitor inconclusive, MARV entry inh 11µM, LASV entry inh inconclusive
O=C(c1cccc(F)c1)N(Cc1cc2cc3c(cc2nc1N1CCOCC1)CCC3)CC1CCCO1 (configuration not stated)	none (no result: HCV inhibitor, MARV entry inh, Sm TGR block, LASV entry inh, RE007 growth inh)
CC(CCc1ccccc1)NC(=O)COC(=O)c1ccc(S(C)(=O)=O)c([N+](=O)[O-])c1 (configuration not stated)	HCV inhibitor inconclusive, FMDV inh inconclusive, MARV entry inh inconclusive, Sm TGR block 1.8µM, LASV entry inh inconclusive
CC(=O)c1c(C)[nH]c(C(=O)OCC(=O)NCCc2ccc(Cl)cc2)c1C	HCV inhibitor 11µM, MARV entry inh inconclusive, LASV entry inh inconclusive
O=C(C1=C[C@H](c2ccccc2)C[C@H](OCc2ccc(CO)cc2)O1)N1CCN(Cc2ccccc2)CC1	Sm TGR block 28µM (no result: MARV entry inh, LASV entry inh)
O=C1c2cccnc2-c2ncccc21	none
Cc1ccc2[nH]c(=O)c(CN(CCCN3CCOCC3)Cc3nnnn3C3CCCC3)cc2c1	MARV entry inh inconclusive, Sm TGR block inconclusive
C=C(C)CNC(=S)NN=C1c2ccccc2-c2ccccc21	HCV inhibitor 11µM, MARV entry inh inconclusive, LASV entry inh inconclusive
Cn1cnc2nc(Cl)nc(Cl)c21	HCV inhibitor 31.6µM, FMDV inh inconclusive, MARV entry inh inconclusive, LASV entry inh inconclusive (no result: Sm TGR block)
O=C(CCN1CC2CCC(CC2)C1)c1cccs1	HCV inhibitor inconclusive, FMDV inh 25µM (no result: Sm TGR block)
Cn1c(=N)n(CC(O)c2ccco2)c2ccccc21 (configuration not stated)	none
O=c1[nH]c2ccc(Br)cc2o1	none (no result: Sm TGR block)
CCOC(=O)c1ccccc1NC(=O)c1c(O)c2ccccc2n(CC)c1=O	none
O=C(NC(NNc1ccc([N+](=O)[O-])cc1)(C(F)(F)F)C(F)(F)F)c1ccc(Cl)cc1	HCV inhibitor inconclusive, FMDV inh inconclusive, MARV entry inh inconclusive, Sm TGR block 22µM, LASV entry inh inconclusive
C[C@H]1C=CCC(=O)N[C@@H](c2ccccc2)[C@@H](C)C=CCC(=O)N[C@@H]1c1ccccc1	MARV entry inh inconclusive (no result: HCV inhibitor, FMDV inh, Sm TGR block, RE007 growth inh)
COc1ccc(/C=C/C(=O)c2cc(Br)ccc2O)cc1OC	HCV inhibitor inconclusive (no result: MARV entry inh, LASV entry inh)
COc1ccc(S(=O)(=O)N2CCCCC2)cc1-n1cnnn1	MARV entry inh inconclusive
Cc1cc(C)n(-c2ccc(C(=O)Nc3cc(S(=O)(=O)N(C)C)ccc3Cl)cc2)n1	HCV inhibitor inconclusive, FMDV inh 28µM, MARV entry inh inconclusive, LASV entry inh inconclusive
Cc1cc(N2CCCC2)nc2ccc(NC(=S)NC(C)C)cc12	HCV inhibitor inconclusive, MARV entry inh inconclusive, Sm TGR block 13µM
O=[N+]([O-])c1cccc(CN2CCN(Cc3ccc(Br)cc3)CC2)c1	HCV inhibitor 22µM, FMDV inh inconclusive (no result: MARV entry inh, LASV entry inh)
C=C(C)Cn1c(SCC(=O)c2ccc(OC)cc2)nc2sc3c(c2c1=O)CCCC3	LASV entry inh inconclusive (no result: HCV inhibitor, RE007 growth inh)
COc1ccc(NC(=O)CSc2ncnc3c2cnn3CCc2ccccc2)cc1	MARV entry inh inconclusive, LASV entry inh 11µM
CCOC(=O)c1c(C)n(C)c2cc(-c3ccc(C)cc3)c(O)cc12	HCV inhibitor inconclusive
COc1cccc(/C=C/c2[nH]c(=O)[nH]c(=O)c2[N+](=O)[O-])c1O	Sm TGR block 35.5µM
Cc1ccc(S(=O)(=O)Nc2c(Cl)c(Cl)c(O)c3ccccc23)cc1	Sm TGR block 0.32µM (no result: HCV inhibitor, FMDV inh, MARV entry inh, LASV entry inh, RE007 growth inh)
O=C1c2ccccc2C(=O)c2c1oc(C(F)(F)F)c2C(=O)c1ccccc1	HCV inhibitor 22µM, MARV entry inh inconclusive, LASV entry inh inconclusive, RE007 growth inh inconclusive
